Hits are enriched below; roughly 1.1% of the tested compounds scored in any of these assays.
SARS PLpro yeast-1 = qHTS of Yeast-based Assay for SARS-CoV PLP. AID 485353, 2010. Potency, µM (series often up to 32.9 µM), inactives show at the highest dose activity, positive = growth rescue, actives largely listed as activators. S. cerevisiae expressing SARS-CoV PLpro, growth rescue. 330,000 tested, 0.19% active; calls by dose curve; note: potency is the fitted concentration of half-maximal effect; 0% is about no effect; nearly all actives have a fitted effect of over 55% in size
TbPYK inhibitor = qHTS of Trypanosoma Brucei Inhibitors | Potency, µM (highest dose often 76.8 µM), inactives show at the highest dose activity, negative = inhibition, hits mostly inhibitors | TbPYK enzyme, Kinase-Glo Plus ATP luminescence, 45 min | 410,000 tested, 0.12% active | pyruvate kinase (Trypanosoma brucei), Q57TT1; note: potency is the fitted concentration of half-maximal effect; % is set by controls: 0 for no effect and ±100 for the full control effect; nearly all actives have a fitted effect of over 50% in size
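Luminescent Kinase-Glo Plus end-point after 45 min room-temperature reaction of T. brucei pyruvate kinase started with 130 uM ADP (final). Buffer TEA 50 mM pH 7.2 with KCl, MgCl2, BSA, Tween-20; titration-based qHTS with fitted concentration-effect curves.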
LmPK inh = qHTS Assay for Inhibitors of Leishmania Mexicana Pyruvate Kinase (LmPK). purified LmPK, Kinase-Glo ATP luminescence, 1 h. Potency, µM (series often up to 57.5 µM), for the others: at the highest dose activity change, negative = inhibition, most hits filed as inhibitors. 290,000 tested, 0.37% active; note: potency is the fitted concentration of half-maximal effect; % is set by controls: 0 for no effect and ±100 for the full control effect
Target sequence (Q27686 whole entry, looked up): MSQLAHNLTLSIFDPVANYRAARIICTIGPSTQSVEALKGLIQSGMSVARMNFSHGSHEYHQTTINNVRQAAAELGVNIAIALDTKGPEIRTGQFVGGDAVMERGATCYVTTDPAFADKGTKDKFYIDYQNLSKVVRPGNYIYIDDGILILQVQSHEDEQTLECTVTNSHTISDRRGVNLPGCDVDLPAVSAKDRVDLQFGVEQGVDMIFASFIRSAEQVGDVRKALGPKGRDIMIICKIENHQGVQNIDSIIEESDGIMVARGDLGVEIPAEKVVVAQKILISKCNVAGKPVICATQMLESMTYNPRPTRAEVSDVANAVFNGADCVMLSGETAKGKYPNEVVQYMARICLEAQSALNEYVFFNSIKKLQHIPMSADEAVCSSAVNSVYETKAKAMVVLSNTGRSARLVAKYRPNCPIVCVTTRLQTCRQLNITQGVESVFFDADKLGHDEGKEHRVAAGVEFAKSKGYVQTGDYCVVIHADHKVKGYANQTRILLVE
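Purified LmPK (0.1 nM) converted ADP (0.1 mM) to ATP with PEP (0.5 mM) in imidazole buffer pH 7.2 with KCl and MgCl2, 1 h at room temperature. ATP was read by Kinase-Glo luminescence; data normalized to uninhibited and no-enzyme controls.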
RE007 growth inh = qHTS Assay for Inhibitors of the HIV-1 protein Vpr. AID 651644, 2012. 360,000 tested, 0.21% active. S. pombe RE007 Vpr strain, BacTiter-Glo ATP luminescence, 24 h. Potency, µM (doses to about 92.2 µM), inactives show top-dose activity change, negative = less growth, usual class: inhibitors; active = well fitted falling curve with a large enough effect; inconclusive = small, poorly fitted or top-dose-only effect; inactive = no such curve, though single readings can be large or run the other way; note: potency is the fitted concentration of half-maximal effect; % is set by controls: 0 for no effect and ±100 for the full control effect; nearly all actives have a fitted effect of over 50% in size
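Fission yeast strain RE007, carrying one chromosomally integrated HIV-1 vpr copy, was seeded at OD 0.01 in PMG+AL medium with 23 nL pinned compound. After 24 h at 30 °C and 99% humidity, viability was read by BacTiter-Glo luminescence.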
FBPA Giardia inh = qHTS Assay for Inhibitors of Fructose-1,6-bisphosphate Aldolase from Giardia Lamblia | 290,000 tested, 0.71% active | purified Giardia FBPA | Potency, µM (titrated, usually from 59.6 µM), without a hit: at the highest dose activity, negative = inhibition, hits mostly inhibitors | AID 2451, 2010; note: potency is the fitted concentration of half-maximal effect; % is set by controls: 0 for no effect and ±100 for the full control effect; nearly all actives have a fitted effect of over 55% in size
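40 nM FBPA preincubated 10 min at RT with compound (up to 57.5 uM final), then substrate plus GAPDH/TPI/NAD/arsenate coupling and diaphorase/resazurin added. Fluorescence read after 20 min at RT, 525/598 nm.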
SARS PLpro yeast-2 = qHTS of Yeast-based Assay for SARS-CoV PLP: Hit Validation | shares compounds with SARS PLpro yeast-1 | yeast expressing SARS-CoV PLpro, growth phenotype rescue | calls only | 1,000 tested, 19% active; call rule not given here
Starred values were filed as active, the others as inactive; i = inactive; ? = inconclusive; . = not tested or not shown; + = active, no number; ! = not active in a repeat; [ ] = dose if it differs, or a comment. Unless noted, calls come from the whole dose curve; as a rule, active = well fitted curve in the direction sought with a large enough effect; inconclusive = small, poorly fitted or top-dose-only effect, or another doubt; inactive = no such curve, though single readings can be large; an effect the other way counts as inactive or inconclusive.

SMILES	SARS PLpro yeast-1	TbPYK inhibitor	LmPK inh	RE007 growth inh	FBPA Giardia inh	SARS PLpro yeast-2
CCOc1cc(C(=O)NCCc2sc(-c3ccc(F)cc3)nc2C)cc(OCC)c1OCC	.	1%	.	.	.	.
CCC(=O)NC(c1ccc(C)cc1)c1ccc2cccnc2c1O (stereo unspecified)	?	-4%	0%	?	-6%	i
CCCCNC(=S)NC(=O)c1ccccc1Br	11µM*	-16%	1%	0%	3%	+
Cc1ccc2c(c1)c1c(c(=O)n(Cc3ccccc3)c(=O)n1CC(=O)Nc1ccccc1F)n2C	.	-2%	.	.	.	.
Cc1cnn(C(=S)NCC2CCCO2)c1 (stereo unspecified)	7%	-4%	-3%	-18%	-11%	.
CC(C)(C)OC(=O)N1CC23CC(c4ccc(F)cc4)C(CC2S1(=O)=O)O3 (stereo unspecified)	.	.	.	.	6%	.
COc1ccc(Cl)cc1NC(=O)Cn1c(=O)n2nc(-c3ccccc3)nc2c2ccccc21	.	3%	.	.	.	.
O=S1(=O)N=C(N/N=C/c2ccc(Br)o2)c2ccccc21	1%	-6%	0%	6%	?	.
CN(CCNC(=O)Cn1c(=O)sc2ccccc21)Cc1ccccc1	?	-2%	14%	4%	0%	i
CCOC(=O)c1sc(=S)n(-c2ccccc2)c1C	-1%	-2%	0%	17%	5%	.
CC(=O)c1ccc(N(C(=O)Cn2nnc3ccccc32)C(C(=O)NCc2ccccc2)c2ccccn2)cc1 (stereo unspecified)	18µM*	21%	-3%	12%	10%	i
COc1ccc(-c2nc(CSc3nnc(C)n4c3cc3oc(C)cc34)c(C)o2)cc1OC	.	1%	.	.	.	.
NC(=S)N/N=C/c1ccc2ccccc2c1	5.6µM*	-18%	3%	3%	?	+
CC(=O)Oc1ccc(C(=O)O)cc1OC(C)=O	1%	-12%	1%	-6%	7%	.
CC(=O)OCc1nc2sc(C)c(C)c2c(=O)[nH]1	-20%	1%	-2%	0%	-15%	.
COc1ccc(Cn2c(O)c(/C=N/NC(=O)c3ccccc3O)c(=O)[nH]c2=O)cc1	10µM*	1%	3%	-8%	?	i
CN(C)c1cccc(C(=O)N/N=C/c2ccsc2)c1	20µM*	-5%	-3%	-12%	-11%	i
COc1ccc(-c2cn3nc(SCC(=O)Nc4ccccc4F)ccc3n2)cc1	.	-2%	.	.	.	.
COc1cccc(-c2ccc3ncnc(NCc4cccs4)c3c2)c1	7.1µM*!	1%	.	.	-4%	i
CCN1C(=NCc2ccccc2)N[C@@H](c2ccccc2)[C@H](C(=O)OC)[C@H]1C	?	-15%	-10%	-2%	-16%	i
CCc1nnc(NC(=O)CSc2nccn2-c2cccc(C)c2)s1	13µM*	6%	14%	21%	-2%	i
O=C(NC1CCCCC1)C(c1ccco1)N(Cc1cccnc1)C(=O)C1COc2ccccc2O1 (stereo unspecified)	?	-5%	7%	0%	2%	i
CCC(C)C(=O)Nc1nccs1 (stereo unspecified)	10µM*	-5%	-3%	5%	?	i
COC(=O)c1ccc(OC(=O)c2cccnc2)cc1	16µM*	-7%	-1%	33%	4%	?
CCc1ccccc1NC(c1nnc(-c2cccc(F)c2)o1)c1ccc(F)cc1Cl (stereo unspecified)	.	3%	.	.	.	.
SMILES	SARS PLpro yeast-1	TbPYK inhibitor	LmPK inh	RE007 growth inh	FBPA Giardia inh	SARS PLpro yeast-2
Cc1ccc([N+](=O)[O-])cc1S(=O)(=O)Nc1cccc(-c2ccc(N3CCCC3)nn2)c1	11µM*	-4%	.	-9%	.	i
COc1ccc(OC)c(C2C=C(C34CC5CC(CC(C5)C3)C4)NC(=S)N2)c1 (stereo unspecified)	?	-20%	2%	0%	10%	+
CCn1cc(C(=O)N2CCN(c3cccc(Cl)c3)CC2)c(=O)c2cc(S(=O)(=O)N3CCOCC3)ccc21	.	2%	.	.	.	.
NC(=S)N/N=C/C=C/c1ccccc1	1.6µM*	-4%	0%	13%	-26%	+
COC(=O)c1ccc(NC(=O)CCc2c(C)nn(-c3ccc(N4CCCCC4)nn3)c2C)cc1	.	-3%	.	.	.	.
Cc1ccc(C)c(NC(=O)C2CCN(c3cc(C)nc4c(-c5ccc(Cl)cc5)c(C)nn34)CC2)c1	.	3%	.	.	.	.
COc1cc(C(=O)NCC(=O)N/N=C(/C)c2cccs2)cc(OC)c1OC	?	4%	1%	6%	2%	i
CCOC(=O)c1ccc(NC(=O)C2COc3ccccc3O2)cc1 (stereo unspecified)	-9%	-13%	9%	-3%	5%	.
COc1ccccc1CN1CCCCCC1	0%	-19%	-2%	-4%	?	.
CC(=O)C1=C(C)NC(SCC(=O)c2ccc(Cl)cc2)=C(C#N)C1CC(C)C (stereo unspecified)	-14%	-29%	-1%	28%	-27%	.
CCc1ccc(-n2c(=O)c3sc4ccccc4c3n(CC(=O)N(CC)Cc3ccccc3)c2=O)cc1	.	-2%	.	.	.	.
Oc1ccccc1/C=N/Nc1ncc(Br)cn1	?	5%	-8%	-10%	-5%	i
O=C1OCCN1C(=O)[C@H]1[C@H](c2ccc(Cl)cc2)C(c2ccccc2)=NN1c1ccccc1	-4%	6%	.	-12%	-10%	.
CCCCCCNc1ncnc2c1sc1nc(N3CCOCC3)c3c(c12)CCCC3	.	-3%	.	.	.	.
COc1ccc(CCNC(=O)CCc2c(C)nc3c(c(C)nn3-c3ccccc3)c2C)c(OC)c1	.	-1%	.	.	.	.
COc1ccc(CCNC(=O)Cn2nc([N+](=O)[O-])c(Br)c2C)cc1OC	?	0%	3%	-2%	3%	i
CCOC(=O)c1[nH]c(C)c(CCC(=O)Nc2cc(Cl)c(OC)cc2OC)c1C	.	-2%	.	.	.	.
Cc1ccc(Cl)cc1NC(=O)CN(C)S(=O)(=O)c1ccc2c(c1)n(C)c(=O)c(=O)n2C	.	1%	.	.	.	.
COc1ccc(S(=O)(=O)Nc2cccc3c2O[C@H](CN(C)Cc2ccc(Cl)c(Cl)c2)[C@@H](C)CN([C@H](C)CO)C3=O)cc1	?	4%	.	-1%	.	?
